Test [1] concerns Wnt5a (protein binding on small-molecule microarray). In words: Wnt5a binders on small-molecule microarray, primary screen, biophysical, 635/667 nm fluorescence (AID 1142).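 Also: fluorescence read at 667 nm with signal to noise per printed feature.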 As to conditions: 635 nm fluorescence, higher = more signal.
A short description of test [2]: cell viability in Huh7 cells, primary screen, cytotoxicity control for HCV replication inhibitor project, CellTiter-Glo luminescence, basal, 48 h (AID 1143).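 Also: Huh7 hepatoma cells carrying a hepatitis C replication reporter with no stimulus; test concentration not given here.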 As to conditions: Huh7 HCV replicon, higher = more signal, called active from +8 up or from −8 down.
A short description of test [3]: P. aeruginosa biofilm formation inhibitors, primary screen, PAO1 strain, BacTiter-Glo luminescence, LB-PBS (AID 1144). As to conditions: 12 h, higher = more signal.
The nature of test [4]: CREB reporter modulators without forskolin, primary screen, cell-based, PC12, CRE-LacZ reporter, unstimulated (AID 1145). As to conditions: no forskolin, luminescence, 4.5 h, higher = more signal, called active from +8 up or from −8 down.
The nature of test [5]: CREB reporter modulators under forskolin, primary screen, cell-based, PC12, CRE-LacZ reporter, forskolin-stimulated (AID 1146).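 Also: PC12 cells with 6xCRE LacZ reporter stimulated by forskolin 10 µM; beta-galactosidase reporter signal reflecting CREB driven transcription.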 The note with it: luminescence, 4.5 h, higher = more signal, called active from +8 up or from −8 down.
The target of test [6] is Streptavidin (Streptomyces avidinii) (UniProt P22629). Kind of test: streptavidin binders on small-molecule microarray, primary screen, artefact control for SMM compound annotation, biophysical, 635/667 nm fluorescence (AID 1147).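 Also: signal reflects streptavidin binding to arrayed compounds as a control protein.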 As to conditions: streptavidin binding, higher = more signal.
Streptavidin (Streptomyces avidinii), sequence (P22629 whole entry, looked up): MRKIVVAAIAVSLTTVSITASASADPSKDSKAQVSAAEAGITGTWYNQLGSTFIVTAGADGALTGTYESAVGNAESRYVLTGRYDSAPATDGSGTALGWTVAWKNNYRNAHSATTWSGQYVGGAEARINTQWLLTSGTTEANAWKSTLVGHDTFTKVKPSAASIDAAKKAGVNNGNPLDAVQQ
Test [7] is described as follows: small-molecule binders of probe aInhba, primary screen, biochemical, small-molecule microarray, 635/667 nm fluorescence (AID 1148).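 Also: score merges 667nm spot fluorescence with signal-to-noise for antibody binding to printed compounds.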 The note with it: higher = more signal.
The target in test [8] is Torsin-1A (Homo sapiens) (UniProt O14656). Kind of test: torsin A binders from cell lysate, primary screen, small-molecule microarray, wild-type, 635/667 nm (AID 1149). The note with it: COS7 hTOR1A-WT lysate, 635 nm fluorescence, higher = more signal.
Torsin-1A (Homo sapiens), sequence (O14656 whole entry, looked up): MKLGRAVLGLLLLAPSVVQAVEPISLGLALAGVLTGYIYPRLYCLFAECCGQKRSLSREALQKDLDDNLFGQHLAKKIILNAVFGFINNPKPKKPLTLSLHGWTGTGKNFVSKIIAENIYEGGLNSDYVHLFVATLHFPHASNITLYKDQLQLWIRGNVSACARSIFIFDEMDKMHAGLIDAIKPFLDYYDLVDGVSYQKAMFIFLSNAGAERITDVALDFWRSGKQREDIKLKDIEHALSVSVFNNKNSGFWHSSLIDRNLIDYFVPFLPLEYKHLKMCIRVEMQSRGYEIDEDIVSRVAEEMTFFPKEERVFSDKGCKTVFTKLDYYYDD
The target is the same in test [9]. Kind of test: small-molecule binders of mutant TOR1A in lysate, primary screen, cell lysate, small-molecule microarray, COS7 lysate, 635/667 nm fluorescence (AID 1150).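 Also: score pools 667 nm emission and signal to noise measuring lysate protein binding.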 As to conditions: COS7 hTOR1A mutant lysate, 635 nm fluorescence, higher = more signal.
The subject of test [10] is Sonic hedgehog protein (Shh). In words: small-molecule binders of Shh protein, primary screen, biochemical, small-molecule microarray, 635/667 nm fluorescence (AID 1151).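 Also: Shh protein binding to compounds spotted on small-molecule microarray slides; score combines spot fluorescence intensity with signal-to-noise across triplicate slides.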 The note with it: small-molecule microarray binding, 635 nm fluorescence; higher = more signal.
Test [11] can be described thus: E. coli DRC41 culture turbidity changes, primary screen, E. coli filamentation inducer project, strain DRC41, OD650, 48 h (AID 1152).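 Also: E. coli MC1000 strain DRC41 lacking acrAB efflux pump and sulA.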 As to conditions: E. coli DRC41 (acrAB sulA), higher = more signal, called active from +8 up or from −8 down.
The nature of test [12]: small-molecule binders of probe aLefty1, primary screen, biochemical, small-molecule microarray, 635/667 nm fluorescence (AID 1153).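 Also: score merges spot fluorescence with signal-to-noise ratio from the scanned slide images.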 As to conditions: higher = more signal.
A short description of test [13]: PSAC antagonists in infected red cells, primary screen, cell-based, P. falciparum Indochina, OD700, 1 h (AID 1154). The note with it: P. falciparum Indochina infected RBC osmotic lysis, higher = more signal, called active from +8 up or from −8 down.
The nature of test [14]: PSAC antagonists in infected red cells, primary screen, cell-based, P. falciparum Indochina, OD700, 2 h (AID 1155).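 Also: lysis reports solute entry through the parasite surface anion channel PSAC; channel blockers reduce lysis of infected cells.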 The note with it: P. falciparum Indochina infected erythrocytes, osmotic lysis OD700; higher = more signal, called active from +8 up or from −8 down.
Test [15] is described as follows: osmotic lysis modulators in infected erythrocytes, primary screen, PSAC antagonist project, cell-based, P. falciparum Indochina, OD700, 3 h (AID 1156). As to conditions: higher = more signal, called active from +8 up or from −8 down.
The nature of test [16]: PSAC antagonists in infected red cells, primary screen, cell-based, P. falciparum Indochina, OD700, 18 h (AID 1157). The note with it: P. falciparum Indochina infected erythrocytes, osmotic lysis OD700, 18 h; higher = more signal, called active from +8 up or from −8 down.
Test [17] is described as follows: modulators of S6 phosphorylation in cells, primary screen, cell-based, A549, cytoblot, luminescence, serum-stimulated (AID 1158).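 Also: serum-stimulated A549 lung adenocarcinoma cells; signal is phosphorylated S6 detected by cytoblot immunostaining with HRP secondary.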 As to conditions: A549 phospho-S6 cytoblot, 5 h, higher = more signal.
Test [18] addresses NADPH oxidase 2 (Homo sapiens) (UniProt P04839). In words: NOX2-dependent H2O2 signal modulators, primary screen, NOX inhibitor project, cell-based, HEK293-NOX2, PMA-stimulated, Amplex Red fluorescence (AID 1159). Also: test concentration not given here. The note with it: 45 min, higher = more signal, called active from +8 up or from −8 down.
Test [19] deals with NADPH oxidase 4 (Homo sapiens) (UniProt Q9NPH5). Kind of test: NOX4-dependent H2O2 signal modulators, primary screen, NOX inhibitor project, cell-based, HEK293-NOX4, tetracycline-induced, Amplex Red fluorescence (AID 1160). The note with it: 45 min, higher = more signal, called active from +8 up or from −8 down.
NADPH oxidase 4 (Homo sapiens), sequence (Q9NPH5 whole entry, looked up): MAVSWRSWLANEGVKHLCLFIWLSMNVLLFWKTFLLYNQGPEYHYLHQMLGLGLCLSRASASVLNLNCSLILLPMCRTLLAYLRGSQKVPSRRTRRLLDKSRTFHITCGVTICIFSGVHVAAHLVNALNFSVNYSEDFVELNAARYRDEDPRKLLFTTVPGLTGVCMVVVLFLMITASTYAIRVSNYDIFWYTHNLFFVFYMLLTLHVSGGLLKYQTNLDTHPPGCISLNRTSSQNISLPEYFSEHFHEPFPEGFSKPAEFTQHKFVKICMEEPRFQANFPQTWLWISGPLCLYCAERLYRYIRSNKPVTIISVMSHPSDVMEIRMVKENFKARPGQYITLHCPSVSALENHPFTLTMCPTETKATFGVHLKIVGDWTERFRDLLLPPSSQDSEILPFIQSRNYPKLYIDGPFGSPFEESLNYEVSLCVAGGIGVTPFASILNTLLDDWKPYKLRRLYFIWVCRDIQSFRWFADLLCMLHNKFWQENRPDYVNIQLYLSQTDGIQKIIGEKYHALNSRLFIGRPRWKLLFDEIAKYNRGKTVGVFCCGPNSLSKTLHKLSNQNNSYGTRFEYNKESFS
The target of test [20] is NADPH oxidase 5 (Homo sapiens) (UniProt Q96PH1). In words: NOX5-dependent H2O2 signal modulators, primary screen, NOX inhibitor project, cell-based, HEK293-NOX5, Amplex Red fluorescence (AID 1161). As to conditions: HEK293-NOX5, ionomycin, 45 min, higher = more signal.
NADPH oxidase 5 (Homo sapiens), sequence (Q96PH1 whole entry, looked up): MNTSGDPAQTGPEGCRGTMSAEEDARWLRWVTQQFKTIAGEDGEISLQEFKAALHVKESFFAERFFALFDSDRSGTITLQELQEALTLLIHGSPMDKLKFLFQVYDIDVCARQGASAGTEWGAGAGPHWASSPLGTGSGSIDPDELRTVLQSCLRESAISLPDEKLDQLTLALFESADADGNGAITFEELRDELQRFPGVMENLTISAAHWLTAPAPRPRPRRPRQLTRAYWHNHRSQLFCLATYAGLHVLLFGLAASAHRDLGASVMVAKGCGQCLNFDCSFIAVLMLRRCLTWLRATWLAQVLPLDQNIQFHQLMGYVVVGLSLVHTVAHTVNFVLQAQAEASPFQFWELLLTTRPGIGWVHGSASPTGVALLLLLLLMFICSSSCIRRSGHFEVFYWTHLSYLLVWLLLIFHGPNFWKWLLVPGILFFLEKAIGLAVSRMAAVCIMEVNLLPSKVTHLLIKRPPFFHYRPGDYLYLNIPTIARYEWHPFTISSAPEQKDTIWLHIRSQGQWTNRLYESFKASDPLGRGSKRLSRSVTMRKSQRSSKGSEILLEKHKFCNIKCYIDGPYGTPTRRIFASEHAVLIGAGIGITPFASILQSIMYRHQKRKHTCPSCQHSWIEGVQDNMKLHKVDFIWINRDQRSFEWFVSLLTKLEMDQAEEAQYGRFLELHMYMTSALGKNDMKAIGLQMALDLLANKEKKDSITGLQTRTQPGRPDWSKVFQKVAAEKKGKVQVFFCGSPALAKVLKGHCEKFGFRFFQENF

Activity calls are given as the source filed them. Unless noted, no rule for the calls is given here.

Consider 4 compounds from PubChem BioAssay.

NADPH oxidase 2 (Homo sapiens), sequence (P04839 whole entry, looked up): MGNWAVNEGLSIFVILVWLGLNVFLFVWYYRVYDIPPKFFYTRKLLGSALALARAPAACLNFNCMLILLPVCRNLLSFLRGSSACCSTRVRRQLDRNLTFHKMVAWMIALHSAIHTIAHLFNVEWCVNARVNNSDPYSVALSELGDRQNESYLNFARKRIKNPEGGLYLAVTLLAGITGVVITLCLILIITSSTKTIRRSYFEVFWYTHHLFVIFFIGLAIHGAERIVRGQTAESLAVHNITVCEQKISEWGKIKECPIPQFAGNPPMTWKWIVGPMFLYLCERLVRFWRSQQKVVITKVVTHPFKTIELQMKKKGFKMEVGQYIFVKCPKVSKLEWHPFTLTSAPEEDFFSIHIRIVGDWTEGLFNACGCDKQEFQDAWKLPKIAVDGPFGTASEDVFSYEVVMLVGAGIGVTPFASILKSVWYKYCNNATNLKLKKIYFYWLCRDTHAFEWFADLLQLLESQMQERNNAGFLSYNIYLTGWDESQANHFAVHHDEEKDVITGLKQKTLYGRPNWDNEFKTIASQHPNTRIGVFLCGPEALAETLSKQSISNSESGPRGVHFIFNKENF

Regarding `C#CCCCON=C1C[C@@H](O)[C@@H](O)[C@@H]2[C@@H]3C(=O)N(C[C@@H]4CCCO4)C(=O)[C@@H]3CC[C@H]12`, the composite z-score in test [1] is -0.0106; in test [6] it was 0.66; in [7], -0.128; in the test with Torsin-1A (Homo sapiens) [8] it was 0.372; in the test with Torsin-1A (Homo sapiens) [9], 0.406; in test [10] it was 0.554. The same compound showed a composite z-score in test [12] of -0.293. Also, the z-score in test [2] was 0.119 (inactive); in test [3], 0.428 (inactive); in test [4], -0.564 (inactive); in test [5], 0.593 (inactive); in [11] it was -0.25 (inactive); in [13], 0.515 (inactive). The z-score in test [14] is 0.189 (inactive); in [15], -0.0365 (inactive); in [16], 0.0603 (inactive); in [17], 0.591; in test [18], -0.635 (inactive); in test [19], -1.68 (inactive). Besides, the z-score in test [20] was -1.

As to `CCOC(=O)[C@H](CC(C)C)NC(=O)CCC1CC(OC(=O)NCc2ccc3c(c2)OCO3)CC2(CCCC(COC(=O)NCCC(C)C)O2)O1` (stereo not given in full), the composite z-score in test [1] was 0.0093; in test [6], 0.0476; in test [7], -0.128; with Torsin-1A (Homo sapiens) [8] it was -0.0916; in the test with Torsin-1A (Homo sapiens) [9], -0.0963; in test [10], 0.54. The composite z-score in test [12] was -0.768. Further, the z-score was -0.172 (inactive) in test [2]; -0.32 (inactive) in test [3]; -0.889 (inactive) in [4]; 0.128 (inactive) in test [5]; -0.213 (inactive) in test [11]; 2.17 (inactive) in test [13]. Moreover, the z-score in test [14] is -0.299 (inactive); in test [15], -0.443 (inactive); in [16], 0.0255 (inactive); in [17] it was -0.0096; in test [18], 0.246 (inactive); in test [19] it was 0.115 (inactive). The z-score in test [20] turned out to be 0.165.

Regarding `CC(CCN1CCCc2nc(C)c(C)cc21)=NOC[C@@H](O)COCc1ccco1`, the composite z-score in test [1] is 0.516; in test [6] it was 0.0849; in test [7], 1.26; with Torsin-1A (Homo sapiens) [8], 4.39; with Torsin-1A (Homo sapiens) [9] it was 4.29; in [10] it was 2.5. The compound also yielded a composite z-score in test [12] of 1.95. Also, the z-score in test [2] is -0.244 (inactive); in test [3] it was -0.837 (inactive); in test [4] it was -0.0638 (inactive); in test [5], -0.175 (inactive); in [11] it was 0.768 (inactive); in test [13] it was 3.52 (inactive). Further, the z-score is 0.281 (inactive) in [14]; 0.453 (inactive) in test [15]; 0.22 (inactive) in [16]; -0.815 in test [17]; -0.869 (inactive) in test [18]; -0.583 (inactive) in [19]. In [20], this compound yielded a z-score of -0.144.

For `CC(CCN1CCCCc2nc(C)c(C)cc21)=NO[C@H](C)c1cn([C@@H]2COC[C@H]2O)nn1`, the composite z-score is 0.229 in [1]; 1.12 in [6]; -0.0701 in [7]; 2.71 with Torsin-1A (Homo sapiens) [8]; 2.5 with Torsin-1A (Homo sapiens) [9]; 2.01 in test [10]. Besides, in test [12], the composite z-score is -0.0088. Further, the z-score in test [2] was -0.216 (inactive); in [3] it was 0.184 (inactive); in [4], -0.482 (inactive); in test [5] it was -0.445 (inactive); in [11], 0.431 (inactive); in [13], 0.682 (inactive). Besides, the z-score in test [14] was 0.406 (inactive); in [15] it was 0.116 (inactive); in test [16] it was 0.342 (inactive); in test [17] it was -0.363; in [18] it was -0.526 (inactive); in test [19] it was 0.167 (inactive). The z-score in test [20] was -0.376.
